Assay outcomes: PubChem BioAssay, National Center for Advancing Translational Sciences (NCATS)
Shiga inhibitor: inhibitors of Shiga toxin in Vero cells. Vero cells, Shiga toxin protein synthesis inhibition reporter. inhibition, % at 38.7 µM. 290,000 tested, 9.2% active. AID 2315; in the data active = inhibition mostly above about 28%, no sharp cut-off; inactive = mostly below about 43%; also: 0% is about no effect
Pf growth 48h: P. falciparum growth inhibition at 48 hours (one generation) | P. falciparum luciferase growth in erythrocytes, 48 h | 310,000 tested, 5.9% active | Potency, µM (titrated, usually from 28.7 µM), for the others: top-dose activity change, negative = inhibition, most hits filed as inhibitors; also: potency is read from the fitted curve at half-maximal effect; % is scaled to controls: 0 for no effect and ±100 for the full control effect
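Read-out is firefly luciferase luminescence from an integrated reporter in P. falciparum, so falling signal marks reduced parasite growth. Infected erythrocytes were at 2% hematocrit and 0.1% parasitemia (final) in Albumax-supplemented RPMI 1640.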
CHX counter: affects cycloheximide protein synthesis inhibition readout, counter-screen; cell reporter, cycloheximide protein synthesis inhibition counterscreen; max response, %; 300,000 tested, 12% active; in the data active = max response mostly above about 13%, no sharp cut-off; inactive = mostly below about 14%; also: read at 38.3 µM for the half of the compounds with a filed dose; 0% is about no effect
Pf growth 96h: inhibits malaria parasite growth, 96 h; AID 504834; Potency, µM (top dose mostly 28.7 µM), without a hit: at the highest dose activity change, negative = inhibition, actives largely listed as inhibitors; P. falciparum luciferase reporter growth, 96 h; 320,000 tested, 6.9% active; also: potency is read from the fitted curve at half-maximal effect; % is scaled to controls: 0 for no effect and ±100 for the full control effect
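Two parasite generations (96 h, 37 C, 5% CO2) of compound exposure in infected erythrocytes (0.05% parasitemia, 2% hematocrit). Luciferase-reporter P. falciparum; decreased luminescence indicates inhibited growth, aimed at apicoplast-acting delayed death.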
* = called active by the depositor; ? = inconclusive; nt = no result shown; [ ] = another dose, or the depositor's remark. Sampled rows, rich in hits. Any-hit rate of the full collection: about 21%. Unless noted, calls follow the shape of the dose curve; as a rule, active = well fitted inhibition curve with a large enough effect; inconclusive = small, poorly fitted or top-dose-only effect, or another doubt; inactive = no such curve, though single readings can be large or run the other way.

SMILES | Shiga inhibitor | Pf growth 48h | CHX counter | Pf growth 96h
Cc1ccccc1NC(=O)CSc1nc(-c2cccs2)nc2cc(=O)[nH]n12 | nt | ? | nt | -4%
COc1ccc(CNC(=O)CCNS(=O)(=O)c2cc(Br)cnc2N)cc1 | -10 | 9% | -4 | 15%
CCOC(=O)c1cn(CC2CC2)c2cc(F)c(F)cc2c1=O | 7 | -18% | -2 | ?
COc1ccc(C2NC(c3ccc(OC)cc3)C(c3ccccc3)C(=O)C2c2ccccc2)cc1 (stereo not drawn) | 4 | 12µM* | -1 | 10µM*
COC(=O)c1ccc(/C=N/NC(=O)CC(=O)NC2CCCCC2)cc1 | 8 | 2% | 24 | 31%
CCOc1cccc(N(C(=O)CNC(=O)c2ccco2)C(C(=O)NCC2CCCO2)c2ccccc2)c1 (stereo not drawn) | -6 | -18% | -5 | 1%
CCOC(=O)CSc1nc(-c2ccc3c(c2)OCO3)ccc1C#N | 78* | 27% | 52* | 1%
O=C(c1cnn2c(C(F)(F)F)cc(-c3ccccc3)nc12)N1CCCCC1c1cccnc1 (stereo not drawn) | -6 | ? | -1 | ?
Cc1nc(N2CCOCC2)[nH]c(=O)c1C(O)C(Cl)(Cl)Cl (stereo not drawn) | -4 | 15% | 1 | 38%
COc1ccccc1CNC(=S)NCCc1ccccc1 | 47* | 12% | 13 | 1%
COc1ccc(NC(=O)Nc2nnc(-c3ccco3)s2)cc1 | 59* | 51% | 34* | 39%
CC1CCCC(C)N1C(=O)CCN1C(=O)C2C3C=CC(C3)C2C1=O (stereo not drawn) | -9 | 27% | -2 | 1.7µM*
CCc1ccc(C2C(C#N)=C(N)N(N(C)C)C3=C2C(=O)CCC3)cc1 (stereo not drawn) | 5 | -23% | -1 | 60%
CCOc1ccc(/C=C/C(=O)c2ccccc2)cc1 | 43 | 112% | 31* | 185%
O=C(O)c1cc2nc3c(c(C(F)(F)F)n2n1)CCCC3 | -4 | 12% | -3 | 1%
COc1ccc(C(=O)NNC(=O)CSc2nnc(COc3ccc4ccccc4c3)n2C)cc1 | -20 | 4% | -2 | 2.3µM*
Cc1ccc(S(=O)(=O)N2CCN(C(C)C(=O)N3CCCc4ccccc43)CC2)cc1 (stereo not drawn) | -5 | ? | 4 | ?
CCCCCc1nnc(N)s1 | -2 | nt | -6 | 17%
COc1ccc(C(=O)NC(C)CCCC(C)(C)O)cc1OC1CCN(C(C)=O)CC1 (stereo not drawn) | -7 | -4% | -1 | 7.4µM*
CCOc1cc(C(=O)Nc2ccc(C(=O)NCCN(CC)CC)cc2)ccc1OCC(=O)N1CCOCC1 | nt | ? | nt | -4%
CCOC(=O)Cc1csc(NC(=O)COc2ccc(C)c(C)c2)n1 | 41* | 121% | 33* | 32%
CC(C)C(=O)Nc1ccc(NC(=S)NC(=O)c2ccc([N+](=O)[O-])cc2)cc1 | -16 | 0% | -4 | 23%
O=C1c2ccccc2C(=O)C1Cc1cccc2ccccc12 | 66 | nt | 20* | 19%
COc1ccc(NC(=O)COc2coc(CN3c4ccccc4CC3C)cc2=O)cc1 (stereo not drawn) | nt | ? | nt | 8.3µM*
O=C(NC(=S)Nc1cccc2cc(O)ccc12)c1ccco1 | 33 | ? | 13 | -12%
SMILES | Shiga inhibitor | Pf growth 48h | CHX counter | Pf growth 96h
CCCCn1c(N)c(NCC)c(=O)[nH]c1=O | -4 | 11% | -4 | 12%
COc1ccc(C(=O)NCCSC2CCCCC2)cc1 | 80* | 31% | 42* | 132%
CCOC(=O)Cc1csc(NC(=O)c2ccc(Br)cc2)n1 | 40 | 21% | 8 | 14%
Cc1cc(C(=O)NC2CC(C)(C)Cc3c2cnn3-c2cccc(F)c2)nn1C (stereo not drawn) | -3 | -8% | 3 | 2%
CCC(=O)N(Cc1c(C)nn(-c2ccccc2)c1Cl)c1ccc(Cl)cc1 | 4 | 10µM* | 0 | 3%
Cc1ccc(C(=O)NCCc2csc(C)n2)cc1 | 55* | 55% | 27* | 88%
CN(C)C(=O)Oc1cccc(OCc2n(C)c3ccccc3[n+]2C)c1 | -2 | ? | -4 | 2.9µM*
O=C(NC(=S)Nc1cccc2c(O)cccc12)c1ccco1 | 109* | ? | 26* | ?
Cc1nnc(SCC(=O)NC2CCCCC2)s1 | 34 | 30% | 20 | 196%
CCOC(=O)c1ccc(-c2c(-c3ccc4c(c3)OCO4)noc2C)cc1F | 8 | 44% | 4 | -6%
COC(=O)c1ccc(COc2c(F)c(F)cc(F)c2F)o1 | -5 | 14%[0.00184 µM] | -4 | 19%
Cc1ccc(NCc2ccccc2O)cc1 | 72* | 3% | 30* | nt
CC(=O)Nc1cccc(C(=O)N(Cc2ccccc2)Cc2ccccc2)c1 | -6 | 2% | -2 | -21%
CCOC(=O)Cc1csc(NC(=O)c2ccncc2)n1 | 7 | 31% | -4 | 34%
COc1ccc2[nH]c(C)c(CCNCc3cc(OC)c(OC)c(OC)c3)c2c1 | -7 | ? | 7 | 52%
CCOc1ccc2c(C)nc(NC3=NC(C)(C)C=C(C)N3)nc2c1 | -8 | 10µM* | 4 | 12µM*
COc1ccc(C(=O)CSc2nnc(CNC(=O)c3ccco3)n2C)cc1 | -11 | -18% | -2 | -24%
Cc1cc(C)n(-c2nc(NC(C)C)nc(NC(C)C)n2)n1 | -21 | 3.7µM* | -4 | 5%
CC(O)[C@H]1CNC(=O)C(=O)N1CCCCC1CCCCC1 (stereo partly drawn) | -4 | -12% | -5 | 11%
CCOc1ccc(-c2c(C(=O)N/N=C/c3cccc(Br)c3)nnn2-c2nonc2N)cc1 | 2 | ? | 1 | 2.9µM*
Cc1ccc(NC2CCCN(C(=O)CCN3CCOCC3)C2)cc1C (stereo not drawn) | -7 | 6% | 2 | ?
COc1cc(NC(=O)COc2cccc(C)c2C)ccc1NC(=O)c1ccco1 | 1 | -16% | -3 | ?
O=C(CSc1nncs1)NNC(=O)c1ccco1 | nt | -6% | nt | -14%
O=C1C(Cl)=C(NCCCO)C(=O)c2ccccc21 | 13 | ? | 14* | nt
COc1cccc(OCc2nnc(SC)n2C)c1 | 45 | 91% | 32* | 51%
CCCCC#Cc1ccc2c(c1)COc1c3ccccc3nn1-2 | 56* | 71% | 37* | 139%
COc1ccc2c3n(nc2c1)CCN=C3c1cc(Cl)c(N)c(Cl)c1 | nt | 13µM* | nt | ?
CCCCNC(=S)Nc1ccc(-c2nc3ccc(C)cc3s2)cc1 | 51* | 171% | 65* | 325%
O=C(Nc1ccccc1[N+](=O)[O-])c1cc(S(=O)(=O)N2CCOCC2)cs1 | 38 | -3% | 19* | ?
